Results taken from PubChem BioAssay.
Activity calls are given as the source filed them. Rule as the data show it, unless noted: active = inhibition above about 80%; inactive = the rest.

Assays:
[1] = LFS_MB_P medulloblastoma growth inhibition, cell-based, chromothripsis tumors, cisplatin or BGB combos (AID 1671449); details: LFS_MB_P medulloblastoma cells;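 also: cells exposed for 96 hours; 0% = vehicle DMSO and 100% = killing by high DMSO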
[2] = HDN33 neuroblastoma growth inhibition, cell-based, chromothripsis tumors, cisplatin or BGB combos (AID 1671450); details: HDN33 neuroblastoma cells, stronger effect = higher value;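 also: cells exposed to compound for four days; 0% = vehicle DMSO and 100% = cell killing by high DMSO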
[3] = ICB984 medulloblastoma cell growth inhibition, synergistic combos for chromothripsis tumors, cisplatin or BGB combos (AID 1671451; call rule not given here;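 also: cells exposed for 96 hours before readout; 0% = vehicle DMSO and 100% = killing by high DMSO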); details: ICB984 medulloblastoma cells, drug combinations, stronger effect = higher value
[4] = LFS_MB_1R medulloblastoma cell growth inhibition, synergistic combos for chromothripsis tumors, cisplatin or BGB combos (AID 1671452); details: LFS_MB_1R medulloblastoma cells, stronger effect = higher value;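 also: cells exposed for 96 hours before readout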
[5] = HTB85 osteosarcoma cell growth inhibition, synergistic combos for chromothripsis tumors, BGB or cisplatin IC20 combos (AID 1671453); details: HTB85 osteosarcoma cells, drug combinations, stronger effect = higher value;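 also: cells exposed for 96 hours before readout; 0% = vehicle DMSO and 100% = high DMSO killing control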
[6] = CRL2098 osteosarcoma cell growth inhibition, synergistic combos for chromothripsis tumors, BGB or cisplatin IC20 combos (AID 1671454); details: CRL2098 osteosarcoma cells, drug combinations, stronger effect = higher value;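 also: cells exposed for 96 h before readout; 0% = vehicle DMSO and 100% = killing by high DMSO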
[7] = HD-MB03 medulloblastoma cell growth inhibition, synergistic combos for chromothripsis tumors, BGB or cisplatin IC20 combos (AID 1671455; in the data active = inhibition above about 83%;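 also: 0% = vehicle DMSO and 100% = high DMSO as cytotoxic control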); details: HD-MB03 medulloblastoma cells, stronger effect = higher value
[8] = UWB1.289 ovarian carcinoma cell growth inhibition, synergistic combos for chromothripsis tumors, BGB or cisplatin combos (AID 1671456); details: UWB1.289 ovarian carcinoma cells, stronger effect = higher value;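 also: cells exposed to compound for four days; 0% = vehicle DMSO and 100% = killing by high DMSO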
[9] = LFS_MB_2R medulloblastoma cell growth inhibition, synergistic combos for chromothripsis tumors, cisplatin combos (AID 1671457); details: LFS_MB_2R medulloblastoma cells, stronger effect = higher value;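 also: cells exposed to compound for four days before readout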
[10] = MDA-MB-436 breast carcinoma cell growth inhibition, synergistic combos for chromothripsis tumors, BGB or cisplatin combos (AID 1671458; call rule not given here;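 also: cells exposed for 96 hours; 0% = vehicle DMSO and 100% = killing by high DMSO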); details: MDA-MB-436 breast carcinoma growth inhibition, drug combinations, stronger effect = higher value
[11] = UWB1.289_BRCA1 ovarian cancer growth, cell-based, BGB or cisplatin combinations (AID 1671459); details: UWB1.289 BRCA1 ovarian carcinoma, drug combinations, stronger effect = higher value
[12] = human astrocyte viability loss, single and combined drugs, cytotoxicity control for chromothriptic childhood tumor combination screen, cell-based, BGB or cisplatin IC20 combos (AID 1671460); details: Human astrocytes, drug combinations, stronger effect = higher value;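 also: cells exposed to compounds for 96 hours before viability readout; 0% = vehicle and 100% = killing control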
[13] = growth inhibition of BT084 medulloblastoma cells, cell-based, ICGC_MB145, cisplatin and BGB IC40 combos (AID 1671461); details: drug combinations, stronger effect = higher value;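 also: cells exposed to drugs for 96 hours; 0% = vehicle DMSO and 100% = high DMSO full killing control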
[14] = growth inhibition of RCMB18 medulloblastoma cells, cell-based, cisplatin and BGB IC40 combos (AID 1671462); details: stronger effect = higher value;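 also: cells exposed to compound for four days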
[15] = growth inhibition of CRL1545 osteosarcoma cells, cell-based, cisplatin and BGB IC20 combos (AID 1671464); details: stronger effect = higher value;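 also: cells exposed to compound for 96 hours before readout; 0% = vehicle DMSO and 100% = high DMSO killing control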
[16] = measured here: combination with BGB IC40, at 0.05 µM
[17] = measured here: with BGB IC20 combination, at 0.5 µM
[18] = measured here: with cisplatin IC20 combination, at 0.5 µM
[19] = measured here: combination with cisplatin, at 0.5 µM
[20] = measured here: combination with cisplatin, at 5 µM

For `Cc1cn(C2CC(O)C(COP(=O)(O)OP(=O)(O)OP(=O)(O)O)O2)c(=O)[nH]c1=O` (stereo not drawn), the inhibition ([1]; at 0.5 µM, stronger effect = higher value) was -19.9% (inactive), the inhibition ([1]; measured here: combination with BGB IC20, at 0.005 µM) was -8.93% and the inhibition ([1]; measured here: combination with BGB IC40, at 0.005 µM) was 80.9%. It also gave an inhibition [1, 16] of 0.344%, an inhibition ([1]; measured here: combination with cisplatin, at 0.5 µM, stronger effect = higher value) of -42.6% and an inhibition ([1]; measured here: combination with cisplatin, at 5 µM, stronger effect = higher value) of -12.4%. The inhibition ([2]; BGB combo, at 5 µM) was -9.68%, the inhibition ([2]; at 0.5 µM) was 4.14% (inactive) and the inhibition ([2]; cisplatin combo, at 5 µM) was 0.577%. It also gave an inhibition [2, 17] of -1.96%, an inhibition [2, 18] of 7.93% and an inhibition ([2]; single agent, at 5 µM) of 1.73%. It also gave an inhibition ([3]; BGB IC20 combo, at 0.005 µM) of 10.7%, an inhibition ([3]; BGB IC40 combo, at 0.005 µM) of 17.3% and an inhibition ([3]; BGB IC40 combo, at 0.05 µM) of 24%. The inhibition ([3]; at 0.5 µM) was 8.18% (inactive), the inhibition ([3]; cisplatin combo, at 0.05 µM) was 20.3% and the inhibition ([3]; cisplatin combo, at 0.5 µM) was 3.65%. The inhibition ([3]; cisplatin combo, at 5 µM) was -24.4%, the inhibition ([3]; measured here: 5 uM single agent, at 5 µM) was 4.13% and the inhibition ([4]; at 0.5 µM) was 6.88% (inactive). It also gave an inhibition [4, 16] of -1.92%, an inhibition [4, 19] of 9.07% and an inhibition [4, 20] of 4.13%. The inhibition ([5]; at 0.5 µM) was 7.15% (inactive), the inhibition ([5]; measured here: with BGB IC20, at 0.5 µM) was 27.1% and the inhibition ([5]; measured here: with BGB IC20, at 5 µM) was 13.2%. The inhibition ([5]; measured here: with cisplatin IC20, at 0.5 µM) was -5.05%, the inhibition ([5]; measured here: with cisplatin IC20, at 5 µM) was 1.73% and the inhibition ([5]; single agent, at 5 µM) was 10.9%. For the same molecule, the inhibition ([6]; at 0.5 µM) was 6.85% (inactive), the inhibition ([6]; measured here: combination with BGB at IC20, at 0.5 µM) was -16.6% and the inhibition ([6]; measured here: combination with cisplatin at IC20, at 0.5 µM) was 29.2%. For the same molecule, the inhibition ([7]; at 0.5 µM) was 10.7% (inactive), the inhibition ([7]; measured here: combo with BGB at IC20, at 0.5 µM) was 9.76% and the inhibition ([7]; measured here: combo with cisplatin at IC20, at 0.5 µM) was 8%. The inhibition ([8]; at 0.5 µM) was 7.19% (inactive), the inhibition ([8]; measured here: inhibition with BGB combination, at 0.05 µM) was 12.5% and the inhibition ([8]; measured here: inhibition with cisplatin combination, at 0.05 µM) was -3.67%. The inhibition ([9]; at 0.5 µM) was 0.97% (inactive), the inhibition [9, 19] was 8.52% and the inhibition [9, 20] was 26.6%. For the same molecule, the inhibition ([10]; at 0.5 µM) was 2% (inactive), the inhibition ([10]; measured here: BGB combination, at 0.5 µM) was -1.94% and the inhibition ([10]; measured here: BGB combination, at 5 µM) was 2.66%. It also gave an inhibition ([10]; measured here: cisplatin combination, at 0.5 µM) of -0.048%, an inhibition ([10]; measured here: cisplatin combination, at 5 µM) of 5.35% and an inhibition ([11]; BGB combination, concentration series, at 5 µM) of 5.28%. For the same molecule, the inhibition ([11]; at 0.5 µM) was 7.57% (inactive), the inhibition ([11]; cisplatin combination, concentration series, at 5 µM) was 6.92% and the inhibition ([12]; at 0.5 µM) was 2.58% (inactive). For the same molecule, the inhibition ([12]; measured here: combo with BGB IC20, at 0.5 µM) was -0.198%, the inhibition ([12]; measured here: combo with cisplatin IC20, at 0.5 µM) was 3.8% and the inhibition ([13]; at 0.5 µM) was 6.5% (inactive). For the same molecule, the inhibition ([13]; cisplatin combination, at 0.5 µM) was 4.31%, the inhibition ([13]; cisplatin combination, at 5 µM) was -28.2% and the inhibition ([13]; measured here: BGB IC40 combination 0.05 uM, at 0.05 µM) was 23.2%. For the same molecule, the inhibition ([13]; single agent, at 5 µM) was 18.9%, the inhibition ([14]; at 0.5 µM) was -1.71% (inactive) and the inhibition ([14]; cisplatin combo, at 5 µM) was -2.93%. The inhibition ([14]; measured here: BGB IC40 combination, at 0.05 µM) was 18.6%, the inhibition [14, 19] was -28.7% and the inhibition ([14]; single agent, at 5 µM) was 2.51%. For the same molecule, the inhibition ([15]; at 0.5 µM) was 12.4% (inactive), the inhibition [15, 17] was 17.1% and the inhibition [15, 18] was 8.61%. For the same molecule, the inhibition ([15]; single agent, at 0.05 µM) was -33% and the inhibition ([15]; single agent, at 5 µM) was -18%.
